# Compound activity: PubChem, Sanford-Burnham Center for Chemical Genomics
# Shown are actives, neighbours in structure and some others; about 28% of the full set was active somewhere.
# CYP2C19 act: increases human CYP2C19 enzyme activity; recombinant CYP2C19, luciferin-H EGE luminescence; hits give high values; 0 = fully inhibited enzyme, 1 = untreated enzyme; 96,000 tested, under 10 active; activation factor at 5 µM; P33261; AID 1025;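 active = activation factor of at least 2 at 5 µM in the primary screen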;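 note: 0 = wells with 2.5 mM tranylcypromine and 1 = vehicle-only wells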
# Target sequence (P33261 whole entry, looked up): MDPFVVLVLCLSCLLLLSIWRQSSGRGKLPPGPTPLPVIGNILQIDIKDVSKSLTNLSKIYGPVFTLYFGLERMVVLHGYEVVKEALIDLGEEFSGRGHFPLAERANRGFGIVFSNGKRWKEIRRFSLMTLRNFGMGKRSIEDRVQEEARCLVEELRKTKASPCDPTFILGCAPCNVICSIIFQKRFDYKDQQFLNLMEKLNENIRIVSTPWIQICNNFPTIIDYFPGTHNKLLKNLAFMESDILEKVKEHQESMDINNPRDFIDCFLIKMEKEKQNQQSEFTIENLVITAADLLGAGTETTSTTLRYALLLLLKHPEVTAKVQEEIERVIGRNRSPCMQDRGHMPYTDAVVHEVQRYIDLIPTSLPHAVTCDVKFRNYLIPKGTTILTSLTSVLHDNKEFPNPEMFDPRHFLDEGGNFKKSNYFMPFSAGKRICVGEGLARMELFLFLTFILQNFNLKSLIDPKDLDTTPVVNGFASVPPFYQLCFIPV
# CYP2C9 act: increases human cytochrome P450 2C9 activity | P11712 | recombinant CYP2C9, luciferin-H conversion, luminescence; hits give high values; factor 1 = untreated enzyme, 0 = blocked | activation factor at 5 µM | 96,000 tested, 1.4% active;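 active = activation factor of 2 or more for CYP2C9 at a 5 µM dose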;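 note: 0 = sulfaphenazole-blocked wells and 1 = vehicle-only wells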
# CYP2C9 inhib: blocks human cytochrome P450 2C9; P11712; CYP2C9 Supersomes, luciferin-H conversion, luminescence; inhibition, % at 5 µM; 96,000 tested, 20% active; AID 777;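 active = blocking of liver enzyme CYP2C9 beyond about 50% at 5 µM, limit read from the data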
# CYP2C19 inh: human CYP2C19 inhibition; AID 778; 96,000 tested, 21% active; CYP2C19 Supersomes, luciferin-H EGE luminescence, 30 min; P33261; inhibition, % at 5 µM;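 active = CYP2C19 inhibition above a set limit at 5 µM in the primary screen, cut at about 50% in these data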;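 note: plate controls were negative control wells for no effect and 2.5 mM tranylcypromine positive control for full effect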
# PTK2B oligo ant: antagonists of human Pyk2 oligomerization. 99,000 tested, 0.83% active. Q293 cells, Pyk2 FERM NanoBiT luminescence; hits give low values. Q14289. z-score (the deposit names both 25 µM and 10 µM);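 active = Z-score of -3 or lower, scaled per plate to the spread of control and sample wells; inactive = z-score above -3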;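 note: negative z-score means lost luminescence so less FERM oligomerization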
# Starred values were filed as active, the others as inactive; nt = no result given.
SMILES,CYP2C19 act,CYP2C9 act,CYP2C9 inhib,CYP2C19 inh,PTK2B oligo ant
O=C(COc1ccccc1Cl)Nc1cc(Cl)ccc1Oc1ccccc1,1,0.9,11,-2,-1.9
COc1ccc(Cn2nnnc2C(C(C)C)N2CCc3ccccc32)cc1 (stereo unspecified),0.3,0.3,68*,71*,-1
CC(C)CCNC(=O)CSc1nc2ccsc2c(=O)n1NC(=O)c1ccccc1,1,0.6,41,0,-1.1
CCCC(=O)NCCc1ccc(F)cc1,0.7,0.9,9,30,-0.43
COCCn1nnnc1C(c1ccccn1)N1CCN(c2cc(Cl)ccc2C)CC1 (stereo unspecified),0.6,0.6,41,42,-0.88
COCCN1CN=C(Nc2nc3ccccc3s2)NC1,0.9,1.1,-9,9,2.4
N#Cc1c2n(c3c(=O)n(Cc4ccccc4Cl)cnc13)CCCC2,0,0.1,92*,99*,-2.9
CS(=O)(=O)N1CCc2cc(-c3csc(NCC4CCCO4)n3)ccc21 (stereo unspecified),nt,nt,nt,nt,-0.08
O=C(Nc1ccncc1)c1ccc(NS(=O)(=O)c2cccc(F)c2)cc1,nt,nt,nt,nt,-0.7
CS(=O)(=O)N1CCCC(C(=O)NCCCN2CCOCC2)C1 (stereo unspecified),1,1,-1,-2,0.96
COc1ccccc1C1NC(=O)NC(C)=C1C(C)=O (stereo unspecified),nt,nt,nt,nt,0.28
Cc1ccc(S(=O)(=O)N(c2nc(N(C)C)nc(N(C)C)n2)n2cnnc2)cc1,1.1,0.5,54*,-6,-0.56
Cc1ccc(NC(=O)NC2CCN(S(=O)(=O)c3ccc(F)cc3)CC2)cc1,nt,nt,nt,nt,-0.62
c1ccc2[nH]c(CN3CCN(c4ncnc5c4oc4ccccc45)CC3)nc2c1,0.6,0.4,55*,38,-0.75
Cc1c(NS(=O)(=O)c2cccc(C(=O)NCc3ccc(Cl)cc3)c2)c(=O)n(-c2ccccc2)n1C,0.5,0.7,33,51*,-1.2
Cc1ccc(C(=O)CSc2nccn2-c2ccccc2)cc1,0.4,0.7,31,56*,2.1
COC(=O)CSc1nnc(-c2sc3cc(OC)ccc3c2Cl)n1C,0.4,1,-4,56*,0.88
O=C(Cn1[nH]c(=O)c2ccccc2c1=O)N1CC=C(c2ccccc2)CC1,0.2,0.3,67*,81*,-0.02
O=C(CSc1nc2c(sc3ccccc32)c(=O)n1CCc1ccccc1)NCc1ccco1,0.6,0.5,52*,42,-1
O=C1NC(c2ccccc2)(C(F)(F)F)SC2=NCCCN12 (stereo unspecified),0.3,0.8,21,68*,0.94
Cc1sc(NC(=O)c2cccs2)nc1-c1ccccc1,1.1,1,4,-6,-2.1
CCOC(=O)c1ccc(NC(=O)COc2ccc(S(=O)(=O)NC(C)(C)C)cc2)cc1,nt,nt,nt,nt,2
COc1ccc(-c2nnc(CSc3nc4ccccc4c(=O)n3CC(C)C)o2)cc1OC,0.1,0,97*,92*,-1.6
Cc1cc(C)c(C#N)c(SCc2nc3ccccc3[nH]2)n1,0.4,0.4,58*,56*,0.24
CC(C)c1ccc(-c2cc(C(=O)N3N=C(C(F)F)CC3(O)C(F)F)c3ccccc3n2)cc1 (stereo unspecified),0.9,0,100*,7,-2.4
SMILES,CYP2C19 act,CYP2C9 act,CYP2C9 inhib,CYP2C19 inh,PTK2B oligo ant
CCCCSc1nnc([C@H](CC(C)C)NC(=O)OC(C)(C)C)o1,0.4,0.4,56*,62*,-0.58
O=C(NCCN1CCCCCC1)C1CC(=O)N(CCc2ccccc2)C1 (stereo unspecified),0.8,1,4,24,1.6
CC(=O)c1cccc(NC(=O)CN(c2ccccc2)S(C)(=O)=O)c1,0.7,0.8,18,26,-0.08
CCSc1nnc(NC(=O)C(C)(C)C)s1,0.5,0.6,36,52*,-0.07
CCCCCn1c(C(C)NC(=O)CCC)nc2ccccc21 (stereo unspecified),1,0.9,9,-1,nt
Cc1ccc(Cl)cc1N1CCN(S(=O)(=O)c2ccc3c(c2)oc(=O)n3C)CC1,0.9,0,97*,12,-1.5
Cc1nc(SCc2ccc(Br)cc2)[nH]c(=O)c1C,0.5,0.7,32,47,0.76
COc1ccc(CCN2C(=O)c3ccncc3C2=O)cc1OC,0.8,0.8,19,17,1.4
COC(=O)c1cc(COc2ccc3c(c2)oc(=O)c2ccccc23)c(C)o1,0.5,0.5,49,52*,0.59
Nc1nc(-c2ccc(Br)s2)c(Br)s1,1.1,0.9,8,-8,-0.41
CCCOC(=O)c1ccc(Oc2cn[nH]c2-c2ccc(OCC)cc2O)cc1,0.1,0,100*,88*,-0.55
Cc1c(Cl)cccc1NC(=S)NCc1ccccc1,nt,nt,nt,nt,-0.2
CCOc1cc(/C=N/NC(=O)Cn2nc([N+](=O)[O-])cc2C)cc(Br)c1OCc1ccccc1C,0.5,0.3,70*,47,0.02
COC(=O)CN(c1ccccc1F)S(=O)(=O)c1ccccc1,0.8,0.5,45,21,0.43
O=C(COC(=O)Cn1cnc2ccccc21)NCCC1=CCCCC1,1,1.1,-12,-3,-0.37
C=CCn1nnnc1SCC(=O)Nc1cccc(OC)c1,0.6,1,2,37,0.07
CCOC(=O)c1cnc(SCC(=O)Nc2nc(C)c(C)s2)nc1N,0.5,0.1,91*,51*,-0.89
Cn1c(=O)n(Cc2ccc(F)cc2)c(=O)c2c1nc1n2CCCN1Cc1ccccc1,0,0.1,86*,96*,-0.18
NC(=O)c1cc(Cl)cn(-c2ccccc2)c1=O,1.3,1.3,-26,-25,nt
CCCCNC(=O)Nc1cc(C(F)(F)F)c[nH]c1=O,0.7,0.9,8,25,-0.26
Cc1ccc(-c2nc(NC(=O)CSc3nnc(C)s3)ns2)cc1,0.3,0.6,44,65*,nt
Cc1cc(NCCCN2CCOCC2)n2c(nc3ccccc32)c1C#N,0.5,0.6,40,51*,0.42
CCCCN(C(=N)N1CCCCC1)c1nc(C)c([N+](=O)[O-])c(=O)[nH]1,nt,nt,nt,nt,1
CCOC(=O)C1=C(N)N2C(=O)C(C)SC2=C(C(=O)OC)C1c1cccc(OC)c1 (stereo unspecified),0.8,0.8,24,21,nt
CCOC(=O)Cn1nnnc1C(C(C)C)N(Cc1cccs1)Cc1cc2cc(C)ccc2[nH]c1=O (stereo unspecified),0.2,0.4,64*,84*,1.1
O=C(CCCc1nc(-c2ccccc2Cl)no1)NCc1cccnc1,0.4,1,1,61*,2.9
O=C(CSc1nnnn1-c1ccccc1)Nc1nsc(-c2ccccc2)n1,0.8,1.6,-58,19,-0.43
CC(=O)Oc1ccc(OC(C)=O)c(SCCCCCN2CCOCC2)c1,0.9,1,-4,9,0.63
O=c1cc(CSc2nnc(-c3cccnc3)n2-c2ccccc2F)nc2sccn12,0.8,0.9,10,18,0.63
COC(=O)C1=C(C)N(C)C(C)=C(C(=O)OC)C1c1ccncc1,0.2,0.2,79*,78*,0.32
